# Laboratory results from paper PMC5540273 (PLoS ONE, 2017).
# Where two headings read alike, the source gives them in different places.
# Experiments:
# WNK1 = conditions: concentration: 1 μM, replicates: in singlicate; n = 1
# WNK2 = conditions: concentration: 1 μM, replicates: in singlicate; n = 1
# WNK3 = conditions: concentration: 1 μM, replicates: in singlicate; n = 1
# WNK4 = conditions: concentration: 1 μM, replicates: in singlicate; n = 1
# YANK1 = system: T1, YANK1; conditions: concentration: 1 μM, replicates: in singlicate; n = 1
# T1 construct: gene STK32A
# YANK2 = system: T2, YANK2; conditions: concentration: 1 μM, replicates: in singlicate; n = 1
# T2 construct: gene STK32B
# YANK3 = system: T3, YANK3; conditions: concentration: 1 μM, replicates: in singlicate; n = 1
# T3 construct: gene STK32C
# YES = system: T4, YES; conditions: concentration: 1 μM, replicates: in singlicate; n = 1
# T4 construct: gene YES1
# YSK1 = system: T5, YSK1; conditions: concentration: 1 μM, replicates: in singlicate; n = 1
# T5 construct: gene STK25
# YSK4 = system: T6, YSK4; conditions: concentration: 1 μM, replicates: in singlicate; n = 1
# T6 construct: gene MAP3K19
# ZAK = conditions: concentration: 1 μM, replicates: in singlicate; n = 1
# ZAP70 = conditions: concentration: 1 μM, replicates: in singlicate; n = 1
# p38-alpha = system: T7, p38-alpha; conditions: n = 1
# T7 construct: gene MAPK14
# p38-beta = system: T8, p38-beta; conditions: concentration: 1 μM, replicates: in singlicate; n = 1
# T8 construct: gene MAPK11
# p38-delta = conditions: concentration: 1 μM, replicates: in singlicate; n = 1
# p38-gamma = system: T9, p38-gamma; conditions: concentration: 1 μM, replicates: in singlicate; n = 1
# T9 construct: gene MAPK12
# [1] = concentration: 1 μM, replicates: in singlicate
# 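Also: KINOMEscan kinase panel screen.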
SMILES,%Inh (WNK1),%Inh (WNK2),%Inh (WNK3),%Inh (WNK4),%Inh (YANK1),%Inh (YANK2),%Inh (YANK3),%Inh (YES),%Inh (YSK1),%Inh (YSK4),%Inh (ZAK),%Inh (ZAP70),%Inh (p38-alpha; [1]),%Inh (p38-beta),%Inh (p38-delta),%Inh (p38-gamma),%Inh (p38-alpha; 1 µM)
CN(c1ccc(NC(=O)N2CCN(CCCN3CCOCC3)CC2)cc1)c1ccnc(Nc2ccc(CS(C)(=O)=O)cc2)n1.Cl [GW830899],0%,0%,0%,0%,0%,0%,0%,4%,0%,81%,5%,0%,9%,0%,0%,41%,–
COc1cccc2c(-c3ccncc3)c(-c3ccc(F)cc3)nn12 [GW468513],0%,0%,31%,24%,65%,72%,72%,15%,4%,6%,16%,9%,99.9%,82%,34%,0%,–
COC(=O)Nc1nc2cc(Oc3ccc(NC(=O)Nc4cccc(SC)c4)cc3)ccc2[nH]1.Cl [GW697999],0%,3%,29%,27%,14%,0%,0%,29%,3%,85%,96.3%,0%,54%,0%,28%,4%,–
CN(C)c1ncnc2nc[nH]c12 [SKF-31736],15%,0%,10%,13%,0%,0%,0%,0%,0%,10%,0%,7%,7%,0%,0%,2%,–
CCn1cnc2c(NCc3ccccc3)ncnc21 [SKF-96418],12%,0%,43%,16%,0%,19%,0%,0%,0%,10%,0%,30%,0%,0%,0%,0%,–
O=C(O)C(F)(F)F.O=c1[nH]ccc2nc(N[C@@H]3CCNC3)nc(Nc3cc(Cl)cc(Cl)c3)c12 [GSK2188764],8%,26%,30%,0%,40%,0%,9%,12%,82%,99.7%,0%,1%,0%,0%,18%,23%,–
COc1cccc(C2=C(Nc3cccc(O)c3)C(=O)NC2=O)c1 [SB-390771],13%,25%,7%,35%,0%,0%,2%,15%,16%,43%,38%,5%,0%,0%,45%,18%,–
Cc1nn2c(=O)cc(N3CCO[C@H](C)C3)nc2n1Cc1cccc(Cl)c1Cl [GSK2373693],4%,18%,5%,0%,2%,0%,14%,14%,0%,56%,15%,0%,66%,0%,15%,0%,–
COc1ccc(C)c(Nc2ccnc(Nc3ccc(-c4cnc[nH]4)cc3)n2)c1.Cl [GW784041],0%,0%,0%,0%,0%,0%,0%,29%,0%,7%,92.4%,0%,0%,14%,11%,42%,–
CCOc1nccc(-c2c(-c3ccc(F)cc3)ncn2C2CCNCC2)n1 [SB-249175],25%,4%,4%,0%,52%,36%,0%,0%,2%,37%,15%,32%,99.3%,100%,4%,43%,–
Nc1ncc(-c2cn[nH]c2)c2scc(-c3ccc4c(c3)CCN4C(=O)Cc3ccccc3)c12 [GSK2593067],4%,31%,52%,23%,3%,0%,30%,57%,6%,81%,50%,4%,0%,0%,15%,0%,–
Cl.Cl.NCC(NC(=O)c1cc(-c2cccnc2)c(-c2ccnc3[nH]ccc23)s1)c1ccccc1 (centres unmarked) [GSK1323434],2%,0%,80%,50%,26%,0%,14%,18%,17%,84%,7%,0%,31%,0%,21%,32%,–
O=C(Nc1c(F)cccc1F)c1cc(C(=O)c2ccccc2F)c[nH]1 [GSK1326180],8%,0%,0%,0%,1%,0%,0%,0%,10%,0%,0%,0%,–,15%,0%,7%,47%
CC(C)(C)c1ccc(C(=O)Nc2cn3cc(-n4ccnc4)ccc3n2)cc1,0%,3%,0%,0%,0%,0%,0%,0%,0%,79%,7%,0%,11%,9%,21%,0%,–
NCCC(NC(=O)c1cc(Br)c(-c2ccnc3[nH]ccc23)s1)c1ccccc1.O=C(O)C(F)(F)F.O=C(O)C(F)(F)F (centres unmarked) [GSK1307810],0%,0%,24%,37%,10%,0%,18%,14%,4%,97.3%,10%,0%,8%,0%,21%,0%,–
COC(=O)Nc1nc2ccc(Oc3ccc(CC(=O)Nc4cc(C(F)(F)F)ccc4F)cc3)cc2[nH]1 [GW680903],0%,4%,21%,48%,9%,0%,0%,8%,3%,42%,91.6%,38%,6%,0%,47%,0%,–
CN(C)CCNS(=O)(=O)c1ccc(-c2ccnc3[nH]ccc23)cc1 [GSK977620],0%,0%,0%,0%,21%,0%,27%,16%,78%,88%,83%,0%,0%,1%,39%,0%,–
Cc1ccc(NC(=O)c2ccnc(N3CCCCC3)c2)cc1-c1ccc(C(=O)NCC2CC2)cc1 [GW775610],0%,9%,0%,0%,0%,10%,0%,0%,0%,0%,21%,0%,99.9%,100%,2%,62%,–
CC(C)NCC(Cc1ccccc1)NC(=O)c1cc(Br)c(-c2ccnc3[nH]ccc23)s1.Cl.Cl (centres unmarked) [GSK1383281],0%,0%,0%,18%,21%,0%,0%,0%,40%,83%,73%,0%,0%,0%,16%,0%,–
Cn1cc(-c2ccc3c(c2)CCN3C(=O)Cc2cc(F)cc(F)c2F)c2c(N)ncnc21 [GSK2634140],13%,8%,23%,14%,29%,13%,0%,15%,23%,96.7%,0%,0%,0%,0%,14%,2%,–
CCNC(=O)/C=C/c1n[nH]c2cc(Sc3ccccc3C(=O)NC)ccc12,0%,5%,0%,10%,17%,0%,0%,20%,0%,86%,48%,0%,13%,11%,18%,16%,–
COc1cc(Nc2nccc(N3CCC(NS(=O)(=O)c4ccc(NC(C)=O)cc4)CC3)n2)cc(OC)c1OC [GSK1379825],0%,16%,25%,23%,2%,7%,0%,39%,16%,32%,64%,5%,0%,52%,11%,0%,–
COc1cccc(CC(=O)N2CCc3cc(-c4cn(C)c5ncnc(N)c45)ccc32)c1 [GSK2608899],21%,52%,54%,12%,13%,0%,8%,16%,17%,96.9%,0%,0%,0%,0%,48%,0%,–
